{"source": "PubChem BioAssay (NCATS)", "note": "Records with an inconclusive call do not appear. A call without a number means that no potency is given here. Active and inactive are the calls of the source. Calls come from the whole dose curve; as a rule, active = well fitted inhibition curve with a large enough effect; inconclusive = small, poorly fitted or top-dose-only effect; inactive = flat fitted curve, though single readings scatter.", "data": [{"biological_target": "Glutathione peroxidase 1 (Homo sapiens) (UniProt P07203)", "sequence (P07203 whole entry, looked up)": "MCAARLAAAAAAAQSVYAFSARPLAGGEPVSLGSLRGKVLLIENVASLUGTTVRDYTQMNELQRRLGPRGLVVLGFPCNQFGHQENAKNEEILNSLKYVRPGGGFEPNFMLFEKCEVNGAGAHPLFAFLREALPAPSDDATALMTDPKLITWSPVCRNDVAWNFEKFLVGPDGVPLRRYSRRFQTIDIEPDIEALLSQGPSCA", "assay": "Primary qHTS Assay for Inhibitors of Recombinant Selenoprotein Glutathione Peroxidase 1 (GPX1) (AID 1845191); note: nearly all actives have a fitted effect of over 65% in size", "settings": "recombinant GPX1, GR-coupled NADPH fluorescence, 15 min; series mostly up to 48.8 µM", "description": "Assay Provider: Elias S.J. Arner MD PhD.\nDepartment of Medical Biochemistry and Biophysics\nKarolinska Institutet, Solna, Stockholm, Sweden\nSelenoprotein glutathione peroxidases (GPX), like the ubiquitously expressed GPX1 and the ferroptosis modulator GPX4, enact their antioxidant activities by reducing hydroperoxides using glutathione. […] GPX1 and GPX4 inhibitors have thus shown promise as anti-cancer agents. Existing inhibitors are often promiscuous, or modulate GPX activity only indirectly, so novel direct inhibitors identified through screening against GPX1 and GPX4 could be valuable. Here, we developed optimized glutathione reductase (GR)-coupled GPX assays for the biochemical high-throughput screen (HTS) of almost 12,000 compounds with known mechanisms of action. Initial hits were triaged using a GR counter-screen, assessed for isoform specificity using a separate GPX2 assay, and were assessed for general selenocysteine-targeting activity using a thioredoxin reductase (TXNRD1) assay. With this suite of assays, we identified novel GPX1/GPX2- and GPX4-specific inhibitors and can here present a validated pipeline for future discovery research for selenoprotein-targeting agents.\nSEQUENCE No. (e.g., 1, 2, 3, etc.); […] (e.g., Cells, Incubation, Reagent, etc.); VALUE; DESCRIPTION.\n1; Reagent 1; 3 uL; GPx1 enzyme or no enzyme control in 1536-well, black, solid Greiner assay plate.\n2; Compound; 25 nL; Kalypsis pin tool (Wako USA) equipped with a 1536-well pin head.\n3; Incubation; 30 min; room temperature.\n4; Reagent 2; 1 uL; 10 nM GPX1, 1 mM GSH, 0.5 mM CHP, 0.5 mM NADPH, 100 nM GR, 0.01% BSA substrate\n5; Detection; Fluorescence; ViewLux microplate reader, excitation 340 nm and emission 450 nm.\n6; Incubation; 15 min; room temperature.\n7; Detection; Fluorescence; ViewLux microplate reader, excitation 340 nm and emission 450 nm.\nNOTES (numbers refer to Sequence numbers above)\n1. 3 uL of 16.66 nM GPX1 and 0.016% BSA in assay buffer (50 mM Tris-HCl, 2 mM EDTA (pH 7.5), 150 mM NaCl) was added to columns 3-48 of 1536-well assay plates using a BioRAPTR Flying Reagent Dispenser (Let's Go Robotics (LGR), Carlsbad, CA). A no-enzyme control (0.01% BSA in TES assay buffer) was added to columns 1-2.\n2. 25 nL of test compounds and DMSO controls were added to each well with a pin tool (Kalypsys).\n3. The assay plates were incubated for 30 minutes at room temperature.\n4. 1 uL of master mix (500 nM glutathione reductase (GR), 5 mM reduced glutathione (GSH), 2.5 mM NADPH in assay buffer) was added. 1 uL of cumene hydroperoxide (CHP) ([2.5 mM] in 50% EtOH) was then added within 5 minutes to initiate the reaction. Final concentrations were: 10 nM GPX1, 1 mM GSH, 0.5 mM CHP, 0.5 mM NADPH, 100 nM GR, 0.01% BSA.\n5. Initial fluorescence readout (t=0) at 340/450 nm was measured using a ViewLux multimodal detector (PerkinElmer, Waltham, MA).\n7. Endpoint fluorescence readout (t=15) at 340/450 nm was measured 15 min after room temperature incubation.", "values": [{"smiles": "CC(C)(C(=O)NCC(F)(F)C(F)(F)F)C(=O)N[C@@H]1C(=O)Nc2ccccc2-c2ccccc21", "Potency": "inactive"}, {"smiles": "CC[C@@]1(O)C[C@H](O[C@H]2C[C@H](N(C)C)[C@H](O[C@H]3C[C@H](O)[C@H](O[C@H]4CCC(=O)[C@H](C)O4)[C@H](C)O3)[C@H](C)O2)c2c(cc3c(c2O)C(=O)c2c(O)cccc2C3=O)[C@@H]1C(=O)OC", "Potency": "inactive"}, {"smiles": "CC(C)(Cc1ccc2ccccc2c1)NC[C@@H](O)COc1cccc(Cl)c1C#N", "Potency": "inactive"}, {"smiles": "C=C1C(=O)[C@@]23C(CC[C@@H]1[C@H]2O)[C@@]12CO[C@]3(O)[C@@H](O)[C@@H]1C(C)(C)CC[C@@H]2O", "note": "(stereo not given in full)", "Potency": "inactive"}, {"smiles": "CC(=O)N[C@@H](CS)C(=O)O", "Potency": "inactive"}, {"smiles": "Oc1ccc(C2CCN(c3ccnc4ccccc34)CC2)cc1O", "Potency": "inactive"}, {"smiles": "Nc1ncnc2ccccc12", "Potency": "inactive"}, {"smiles": "O=C(Nc1c(Cl)cncc1Cl)c1ccc(OC(F)F)c(OCC2CC2)c1", "Potency": "inactive"}, {"smiles": "CCNc1cc(NC2CCC(O)CC2)nc(Nc2ccc3c(ccn3Cc3ccccc3)c2)n1", "note": "(stereo not given)", "Potency": "inactive"}, {"smiles": "CO[C@H]1C(=O)[C@]2(C)[C@@H](OC)C[C@H]3OC[C@@]3(OC(C)=O)[C@H]2[C@H](OC(=O)c2ccccc2)[C@]2(O)C[C@H](OC(=O)[C@H](O)[C@@H](NC(=O)OC(C)(C)C)c3ccccc3)C(C)=C1C2(C)C", "Potency": "inactive"}, {"smiles": "CO[C@@H](C(=O)N1Cc2[nH]nc(NC(=O)c3ccc(N4CCN(C)CC4)cc3)c2C1)c1ccccc1", "Potency": "inactive"}, {"smiles": "COc1ccc2c(Oc3ccc(NC(=O)c4c(C)n(CC(C)(C)O)n(-c5ccccc5)c4=O)cc3F)ccnc2c1", "Potency": "inactive"}, {"smiles": "COc1ccc2cccc(CCNC(C)=O)c2c1", "Potency": "inactive"}, {"smiles": "CC(C)NCC(O)COc1cccc2[nH]ccc12", "note": "(stereo not given)", "Potency": "inactive"}, {"smiles": "O=C(O)Cc1cccc2ccccc12", "Potency": "inactive"}, {"smiles": "Cc1cnc(C(=O)O)c[n+]1[O-]", "Potency": "inactive"}, {"smiles": "CC1(C)Cc2c(sc(NC(=S)NC(=O)c3ccccc3)c2C(=O)O)CO1", "Potency": "inactive"}, {"smiles": "O=C(NC1CCOCC1)c1ccc(-c2cc(-c3cn[nH]c3-c3ccccn3)ccn2)cc1", "Potency": "inactive"}, {"smiles": "O=C1NCC2(CCN(CCc3ccccc3)CC2)O1", "Potency": "inactive"}, {"smiles": "CCCNC(=O)NS(=O)(=O)c1ccc(Cl)cc1", "Potency": "inactive"}, {"smiles": "Cc1c(NC(=O)c2ccc(C(C)(C)C)cc2)cccc1-c1cn(C)c(=O)c(Nc2ccc(C(=O)N3CCOCC3)cc2)n1", "Potency": "inactive"}, {"smiles": "CC(=O)Nc1ccc([C@H](C)C(=O)Nc2ncc(C(C)C)s2)cc1", "Potency": "inactive"}, {"smiles": "COCCOC(=O)C1=C(C)NC2=C(C(=O)CC(c3ccccc3OC)C2)C1c1cccc(O)c1", "note": "(stereo not given)", "Potency": "inactive"}, {"smiles": "COc1cc2ncnc(Nc3ccc(F)c(Cl)c3)c2cc1OCCCN1CCOCC1", "Potency": "inactive"}, {"smiles": "CCCCCCCCCCCC1=C(O)C(=O)C=C(O)C1=O", "Potency": "inactive"}, {"smiles": "COc1ccc(-c2nc(N3CCOCC3)c3sc(CN(C)c4ncc(C(=O)NO)cn4)cc3n2)cn1", "Potency": "inactive"}, {"smiles": "O=c1c(-c2ccc(O)cc2)coc2cc(O)ccc12", "Potency": "inactive"}, {"smiles": "COc1ccc(-n2c(C)c([N+](=O)[O-])c3ccc(O)cc32)cc1", "Potency": "inactive"}, {"smiles": "CN(C)Cc1cccc(N=C(c2ccccc2)c2c(O)[nH]c3cc(C(=O)N(C)C)ccc23)c1", "Potency": "inactive"}, {"smiles": "Cc1cccc(Nc2nc(-c3ccncc3)cs2)c1", "Potency": "inactive"}, {"smiles": "CN(C)Cc1ccc(-c2nc3cccc4c3n2CCNC4=O)cc1", "Potency": "inactive"}, {"smiles": "O=C(CCCCCCC(=O)Nc1ccccc1)NO", "Potency": "inactive"}, {"smiles": "CC#CCn1c(N2CCC[C@@H](N)C2)nc2c1c(=O)n(Cc1nc(C)c3ccccc3n1)c(=O)n2C", "Potency": "inactive"}, {"smiles": "Oc1ccc(C2=Cc3ccc(O)cc3OC2)cc1", "Potency": "inactive"}, {"smiles": "CC(C)[C@H](CO)Nc1nc(Nc2ccc(C(=O)O)c(Cl)c2)c2ncn(C(C)C)c2n1", "Potency": "inactive"}, {"smiles": "CCc1ccc(OCc2ccccc2C(=O)Nc2ccc3nc(C)cc(N)c3c2)cc1", "Potency": "inactive"}, {"smiles": "O=C(Nc1cc(Cl)cc2c1[nH]c1cnccc12)c1cccnc1", "Potency": "inactive"}, {"smiles": "Nc1ncnc2c1nc(Cl)n2[C@@H]1O[C@H](CO)[C@@H](O)[C@@H]1O", "Potency": "inactive"}, {"smiles": "CN(C)CCC(c1ccccc1)c1ccccn1", "note": "(stereo not given)", "Potency": "inactive"}, {"smiles": "O=C(O)CCc1nc(-c2ccccc2)c(-c2ccccc2)o1", "Potency": "inactive"}]}]}
